# This is a sample that favours compounds with a hit; in the whole collection about 2% have one here.
# NR2F2 inh: NR2F2 transcriptional activity inhibitors, primary screen, cell-based, luciferase reporter, HEK293T, luminescence; HEK293T NGFI-A luciferase reporter; inhibition, % at 8.6 µM; 0.7% of 370,000 active; AID 686940, 2013;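 active means inhibition above a per-plate cutoff, mean inhibition of test wells between control levels plus 3 SD, cut at about 38% in these data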;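 further: cells cotransfected with COUP-TFII expression vector driving the NGFI-A reporter; 0% = median of COUP-TF2 test wells and 100% = reporter-only cells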
# Target sequence (P24468 whole entry, looked up): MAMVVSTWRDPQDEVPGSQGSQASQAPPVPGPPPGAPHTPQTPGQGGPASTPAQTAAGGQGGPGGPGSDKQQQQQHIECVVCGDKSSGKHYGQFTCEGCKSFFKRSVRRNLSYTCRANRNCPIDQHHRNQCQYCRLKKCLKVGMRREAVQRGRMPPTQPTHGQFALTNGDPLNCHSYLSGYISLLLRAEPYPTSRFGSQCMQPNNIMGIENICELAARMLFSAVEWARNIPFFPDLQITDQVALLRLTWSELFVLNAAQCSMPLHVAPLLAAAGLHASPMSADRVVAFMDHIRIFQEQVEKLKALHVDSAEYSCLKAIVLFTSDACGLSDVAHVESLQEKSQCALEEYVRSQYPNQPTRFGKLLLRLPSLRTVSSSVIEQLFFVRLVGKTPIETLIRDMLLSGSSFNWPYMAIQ
# Jurkat NFkB inh: inhibitors of induced NF-kB luciferase reporter, primary screen, TCR NF-kB activation inhibitor project, cell-based, luminescence, uHTS; Jurkat, PMA/ionomycin-induced NF-kB luciferase reporter; inhibition, % at 4 µM; 0.53% of 330,000 active; in the data active means inhibition above about 50%
# 697 NFkB inh: inhibitors of PMA/ionomycin-induced NF-kB reporter, 697 cells, primary screen, B-cell NF-kB inhibitor project, cell-based, luminescence, uHTS. 697 B-cell NF-kB luciferase reporter, 16 h. inhibition, % at 4 µM. 0.33% of 330,000 active. AID 435022, 2010; in the data active means inhibition above about 35%
# Gli-Sufu antag: Gli-Sufu pathway antagonists, primary screen, luciferase luminescence, Sufu-KO-LIGHT cells, uHTS; Sufu-KO-LIGHT fibroblasts, Gli luciferase reporter luminescence; AID 588413, 2011; inhibition, % at 5 µM; 0.74% of 340,000 active;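 active means inhibition above about 55%, limit read from the data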;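 further: 0% = DMSO-treated cells and 100% = wells with medium but no cells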
# GalR3 antagonist: GalR3 antagonists in HEK293 cells, primary screen, cell-based, fluorescence readout. HEK293 GalR3-CNG cAMP membrane potential fluorescence; galR3 body fused to GalR1 C-terminus. inhibition, % at 3 µM. 0.44% of 360,000 active. AID 651719, 2012;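 active means inhibition above the screen-wide average plus 3 SD, cut at about 13% in these data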;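 further: forskolin and galanin both at EC90 stimulate the cells; cAMP rise reported by CNG channel membrane potential dye signal; 0% = forskolin plus galanin with DMSO and 100% = forskolin alone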
# 697 NFkB conf: PMA/ionomycin-induced NF-kB reporter inhibitors, 697 retest, confirmation, B-cell NF-kB inhibitor project, cell-based, luminescence, single concentration; AID 449746, 2010; 35% of 2,000 active; shares compounds with 697 NFkB inh; 697 B-cell NF-kB luciferase, 16 h; inhibition, % at 4 µM; in the data active means inhibition mostly above about 28%, no sharp cut-off; inactive means mostly below about 22%
# Starred values were filed as active, the others as inactive; i = inactive; · = not tested or not shown.
SMILES,NR2F2 inh,Jurkat NFkB inh,697 NFkB inh,Gli-Sufu antag,GalR3 antagonist,697 NFkB conf
Cc1[nH]c2ccccc2c1/C=N/Nc1nc(Nc2ccccc2)nc(N2CCOCC2)n1,-45.6,49.5,48.7*,12.1,-5.0,54.8*
CCC(=O)N1c2ccccc2C(N(C(C)=O)c2ccccc2)CC1C (stereo not given),-61.6,11.6,37.3*,21.5,-3.2,45.0*
C[C@H]1COc2cccc(N3CCSCC3)c2S(=O)(=O)N1C,-20.1,·,·,·,·,·
Cn1c(=O)c(C(=O)Nc2ccccn2)c(O)c2ccccc21,-41.5,-74.9,-300.3,-40.9,-2.7,-250.3
COc1ccc(C2Nc3ccccc3C(=O)N2c2ccccc2)cc1Cn1cc([N+](=O)[O-])cn1 (stereo not given),-9.1,8.8,-8.1,-8.2,-4.4,·
Clc1ccc(CSc2nnc(-c3cccs3)o2)cc1Cl,8.2,·,·,·,·,·
O=C(c1ccc2c(=O)n(-c3ccccc3)c(=S)[nH]c2c1)N1CCN(c2ccccc2)CC1,7.6,16.6,4.9,0.4,-5.3,·
O=C(Nc1ccc2ccccc2n1)Nc1ccccc1F,13.3,-57.5,-20.8,-42.5,-11.1,·
CCNc1nc(C)c2cc(Br)c(=O)n(CC)c2n1,-23.0,26.2,41.4*,6.4,-1.7,40.1*
CCOc1ccc(-n2c(SCC(=O)Nc3cccc4ccccc34)nnc2-c2ccccc2)cc1,20.2,·,·,·,·,·
COc1ccc(/C=C2\SC(=S)N(CCC(=O)Nc3cccc(O)c3)C2=O)cc1OC,-5.6,-9.5,37.1*,-8.9,-3.1,9.9
CC(C)=CCC/C(C)=C/CN1C(=O)N(c2ccc(F)cc2)[C@H]2C[C@@H](c3ccccc3)[C@@H](C)[C@@H](C(=O)N3CCOCC3)C[C@H]21,0.7,·,·,·,-4.1,·
O=C(CCC(=O)OCC(=O)c1ccc(C(F)(F)F)cc1)OCC(=O)c1ccc(C(F)(F)F)cc1,10.3,1.8,17.3,3.5,-2.4,·
O=C(CCCN1C(=O)/C(=C/c2ccc3c(c2)OCO3)SC1=S)Nc1ccc(C(=O)O)cc1,18.4,20.1,78.3*,9.9,0.9,78.5*
CC1=CC(C)(C)Nc2ccc(OC(=O)CN3C(=O)CCC3=O)cc21,10.0,6.1,64.5*,6.0,-1.2,47.9*
Cc1ccc(C23CC4CC(CC(C(=O)N5CCN(C)CC5)(C4)C2)C3)cc1,12.1,-14.3,-31.3,1.8,-8.4,·
C/C(=C/c1c[n+](Cc2ccc3c(c2)OCO3)c(N)[nH]1)Cn1[nH]c(=O)n(-c2ccccc2)c1=O,-0.3,·,·,·,·,·
Cc1onc(-c2ccccc2Cl)c1C(=O)N1CCN(C=O)CC1,8.4,-5.0,-6.8,5.9,-0.2,·
CC(C)(C)OC(=O)N1CCC(N[C@@H](Cc2c[nH]c3ccccc23)C(=O)NCCc2c[nH]c3ccccc23)(C(=O)NC2CCCCC2)CC1,5.3,·,·,·,·,·
CC(CCN1CCC(C(O)(c2ccccc2)c2ccccc2)CC1)Oc1cc(F)cc(C#N)c1 (stereo not given),0.0,·,·,·,·,·
CCc1ccc(NC(=O)Nc2ccsc2C(=O)OC)cc1,-7.8,-32.1,-357.9,-45.3,-0.6,-315.4
C=CCn1c(Cc2cccs2)nnc1SCC(=O)Nc1ccc2c(c1)OCO2,2.2,·,·,·,·,·
Nc1c(C(=O)Nc2ccc3c(c2)OCCO3)nnn1Cc1cccc(Br)c1,-47.7,-42.9,-74.4,-62.3,-4.3,·
CCC(=O)Nc1cccc(-c2ccc(N3CCC(C)CC3)nn2)c1,-42.7,-71.4,-258.0,-25.4,-8.2,-322.5
O=C(c1cc(Br)cc(Br)c1)N1CCC(Oc2cccnc2)CC1,9.8,·,·,·,·,·
SMILES,NR2F2 inh,Jurkat NFkB inh,697 NFkB inh,Gli-Sufu antag,GalR3 antagonist,697 NFkB conf
Cc1cc(=O)[nH]c(SCC(=O)Nc2ccc(F)c(F)c2)n1,1.2,·,·,·,·,·
Cc1ccccc1C(=O)NC1CCCCN(C(C)C)C1=O (stereo not given),-21.5,·,·,·,·,·
CCc1ccc(/C=C2\SC(=S)N(CCCC(=O)Nc3ccc(C(=O)O)cc3)C2=O)cc1,-7.0,-11.4,72.8*,43.5,2.3,84.3*
Cc1ccc(CNC(=O)O[C@H]2CC[C@@]34CCCN3C(=O)CCC[C@H]4[C@H]2C)o1,13.2,·,·,·,·,·
O=C(CSc1nnc(-c2cccs2)n1Cc1ccco1)Nc1ccc(Oc2ccccc2)cc1,-0.4,·,·,·,·,·
Cc1ccc(C(=O)c2coc3ccc(O)cc23)cc1,-22.4,-132.9,-254.4,-13.5,-10.8,-322.8
CC(C)c1ccc(/C=C2\SC(=S)N(CCC(=O)NCCCn3ccnc3)C2=O)cc1,17.2,-7.7,38.2*,8.8,-6.1,37.8*
CC(C)[C@H]1/C(=C/C2CC2)N2C(=O)C[C@H](c3cccc(C(F)(F)F)c3)N=C2N1Cc1ccc2c(c1)OCO2,7.3,·,·,·,·,·
COc1ccc(/C=C2\SC(=S)N(CCC(=O)Nc3ccc(C(=O)O)cc3)C2=O)cc1OC,·,-11.7,35.2*,29.6,·,31.1*
COc1ccc(C(=O)c2coc3ccc(OC(C)=O)cc23)cc1,-31.3,-123.9,-279.0,-7.8,-10.4,-311.8
CC(C)n1cc(/C=N/Nc2ccc(C(=O)O)cc2)c2ccccc21,35.1,7.0,-304.8,0.8,-12.1,-9.9
c1ccc2nc(-c3nc4ccccc4[nH]3)ccc2c1,-19.6,-115.9,-273.8,6.9,-0.1,-342.7
CC(=O)c1cccc(NC(=O)c2ccc(CN3CCc4ccccc4C3)cc2)c1,18.6,-13.7,-39.1,43.5,-11.7,·
O=C(NNC(=O)C12CC3CC(CC(C3)C1)C2)c1cccc(O)c1,-9.4,7.3,43.9*,10.1,-12.3,45.4*
O=C(NCCc1cccc(F)c1)c1cc2ccccn2n1,-25.6,·,·,·,·,·
Cc1ccc(-c2cccc3[nH]cc(C)c23)s1,-13.1,·,·,·,·,·
COc1cc2cc(C(=O)NCCc3c[nH]c4ccccc34)c(N)nc2cc1OC,36.1,·,·,·,-2.0,·
Cc1ccc(-n2c(SCC(=O)Nc3ccc4c(c3)OCCO4)nnc2-c2cccnc2)cc1,-2.0,·,·,·,·,·
CC(=O)c1c[nH]c(C(=O)Nc2ccc(N3CCCCCC3)cc2)c1,-11.1,-9.9,39.8*,1.5,-1.3,12.9
CCOc1ccc(-c2nnc(-c3cccs3)o2)cc1OCC,-5.9,-68.4,-57.9,-70.6,3.2,·
CCOC(=O)c1c(C)[nH]c(N=Nc2ccc(C)cc2)c1C,-57.1,-140.2,-263.4,-85.3,2.9,-118.8
O=C(C1=C[C@H](c2ccccc2)C[C@H](OCCCCO)O1)N1CCN(Cc2ccccc2)CC1,6.8,10.8,4.3,5.1,8.5,·
O=C(/C=C/Nc1ccccc1F)c1cccs1,-43.7,-112.5,-349.0,-72.2,-3.1,-88.4

# Screens as filed in PubChem.
